From PubChem BioAssay (Tox21) come the findings set out here.

Structures are written as SMILES. Records with an inconclusive call do not appear. Entries that show only a call come without a potency. Active and inactive are the calls of the source. Calls follow the shape of the dose curve; as a rule, active = well fitted cell-killing curve with a large enough effect in the repeat runs; inconclusive = weak or mixed curves; inactive = flat fitted curve, though single readings scatter.

A short description of the experiment: qHTS RealTime-Glo MT Cell Viability Assay in HepG2 cells - 8 hour (AID 1224873). Also: nearly all actives have a fitted effect of over 55% in size. Particulars: RealTime-Glo luminescence; series mostly up to 76.8 µM; viability change, negative = cytotoxic: at the top concentration. The text has this:
National Center for Advancing Translational Sciences [NCATS]
NIH Chemical Genomics Center [NCGC]
U.S. Environmental Protection Agency [EPA]
National Institutes of Environmental Health Sciences [NIEHS]
National Toxicology Program [NTP]
U.S. Food and Drug Administration [FDA]
Measure of cell viability is critical in the cell-base assay. Analysis of cell viability is necessary for the characterization of cell responses to cytotoxic drugs and environmental stress. A RealTime-Glo MT Cell Viability Assay to monitor cell viability in real time of continues cell culture during 40 hours of compound treatment was used to screen Tox21 10K library compounds in HepG2 cells. The RealTime-Glo MT Cell Viability Assay is a nonlytic, homogeneous, bioluminescent method to measure cell viability in real time using a simple, plate-based method. The assay involves adding NanoLuc luciferase and a cell-permeant prosubstrate to cells in culture. Viable cells reduce the proprietary prosubstrate to generate a substrate for NanoLuc luciferase. This substrate diffuses from cells into the surrounding culture medium, where it is rapidly used by the NanoLuc Enzyme to produce a luminescent signal. The signal correlates with the number of viable cells, making the assay well suited for cytotoxicity studies.
Tox21 Assay Protocol Summary:
The mixture of HepG2 cell suspension and reagents were dispensed at 600cells/6 ul/well in 1536-well tissue culture treated black solid bottom plates using a Multidrop dispenser. After the assay plates were incubated at a 37 C/5% CO2 incubator for 5 hours, 23 nL of compounds dissolved in DMSO, positive and negative controls was transferred to the assay plate by a pintool work station. The plates were incubated at 37 C for 40 hours. The luminescence intensity were measured at 0h, 8h, 16h, 24h, 32h and 40h time points using ViewLux plate reader during compound treatment.
For `COP(=S)(OC)Oc1cc(Cl)c(Cl)cc1Cl`, the Potency entry was “inactive”.
The same measure, in the same setting: to `c1ccc(N=Nc2ccccc2)cc1` belongs “inactive”.
Still for that read-out and setting: as for `CC(C)N(C(=O)SCC(Cl)=C(Cl)Cl)C(C)C`, the entry is “inactive”.
For `CCC(=O)O[C@H]1CC[C@H]2[C@@H]3CCC4=CC(=O)CC[C@]4(C)[C@H]3CC[C@]12C`, the “viability change, negative = cytotoxic” value is 2.23% [at 35.3 µM] (inactive).
Take `N#CC(Br)Br`: the Potency result was “inactive”.
Take `CCN(CC)C(=O)SCc1ccc(Cl)cc1`: the Potency result is “inactive”.
On to `CCOCN(C(=O)CCl)c1c(C)cccc1CC`, for which the Potency result was “inactive”.
On the same count and under the same terms, as for `C1=Cc2cccc3cccc1c23`, the entry is “inactive”; as for `CCN(CC)C(=O)/C(Cl)=C(\C)OP(=O)(OC)OC`, “inactive”; as for `Cc1ccc(N)c(N)c1`, “inactive”.
Same read-out and setting: as for `CCOc1cc(Oc2ccc(C(F)(F)F)cc2Cl)ccc1[N+](=O)[O-]`, the entry is “inactive”; as for `CCC(C)c1cc([N+](=O)[O-])cc([N+](=O)[O-])c1O` (stereo not given), “inactive”; as for `c1ccc(NNc2ccccc2)cc1`, “inactive”.
Same read-out and setting: to `NC(=S)Nc1ccccc1` belongs “inactive”; to `c1cc(OCC2CO2)ccc1Cc1ccc(OCC2CO2)cc1` (stereo not given), “inactive”; to `N[C@@H](Cc1ccc(N(CCCl)CCCl)cc1)C(=O)O`, “inactive”.
For the compound `O=C1C=CC(=O)C=C1`, the Potency result is “inactive”.
Still for that read-out and setting: as for `CNC(=O)Oc1cccc2c1OC(C)(C)O2`, the entry is “inactive”; as for `CCc1cccc(CC)c1N(COC)C(=O)CCl`, “inactive”; as for `O=C(O)CC[N+](=O)[O-]`, “inactive”.
The same measure, in the same setting: to `O=[N+]([O-])c1c(Cl)c(Cl)c(Cl)c(Cl)c1Cl` belongs “inactive”; to `COP(=S)(OC)Oc1ccc([N+](=O)[O-])cc1`, “inactive”.
For `COc1ccc(C(CN(C)C)C2(O)CCCCC2)cc1` (stereo not given), the “viability change, negative = cytotoxic” value was 1.59% [at 35.3 µM] (inactive).
Turning to `C=CC(=O)OCCO`, the Potency entry is “inactive”.
For the compound `CCCCOCCOP(=O)(OCCOCCCC)OCCOCCCC`, the Potency result is “inactive”.
In the case of `Clc1nc(Cl)nc(Cl)n1`, the Potency result is “inactive”.
The same measure, in the same setting: as for `CCC(C)(c1ccc(O)cc1)c1ccc(O)cc1`, the entry is “inactive”; as for `CCC(C)(C)c1ccc(O)cc1`, “inactive”; as for `O=C(NC(=O)c1c(F)cccc1F)Nc1ccc(Cl)cc1`, “inactive”.
On the same count and under the same terms, to `Nc1ccc(Cl)c(Cl)c1` belongs “inactive”; to `C=CCN(CC=C)C(=O)C(Cl)Cl`, “inactive”.
The same measure, in the same setting: as for `OCC(O)CO`, the entry is “inactive”.
Consider `CC(C)C(=O)OCC(C)(C)C(OC(=O)C(C)C)C(C)C` (stereo not given), for which the Potency result was “inactive”.
The same measure, in the same setting: as for `CCC(CC)Nc1c([N+](=O)[O-])cc(C)c(C)c1[N+](=O)[O-]`, the entry is “inactive”; as for `CCCCC(CC)COC(=O)c1ccc(C(=O)OCC(CC)CCCC)c(C(=O)OCC(CC)CCCC)c1` (stereo not given), “inactive”.
Still for that read-out and setting: as for `Nc1ccc(Cl)cc1N`, the entry is “inactive”.
Still for that read-out and setting: to `Cc1ccccc1[N+](=O)[O-]` belongs “inactive”.
In the case of `CN(C)c1ccc(C(=O)c2ccc(N(C)C)cc2)cc1`, the “viability change, negative = cytotoxic” value is -10.3% (inactive).
As for `NNC(=S)NN`, the Potency entry was “inactive”.
On the same count and under the same terms, to `COP(=O)(OC)OC` belongs “inactive”.
